Test results from PubChem BioAssay AID504607 (Sanford-Burnham Center for Chemical Genomics, 2011).
About 4,800 (77%) of roughly 6,200 compounds were called active. The set was probably picked from earlier hits. A selection follows. Unmarked numbers belong to inactive results.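 The calls were made as follows: active = mean inhibition at 8 µM reaching about 37%, which flags the compound as non-specific (limit read from the data); inactive = the rest.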

Assay: full-length luciferase signal inhibition, confirmation, counter-screen for Mdm2/MdmX interaction inhibitor project, cell-based, single concentration, SaOS-2 (AID 504607);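 also: p53-null SaOS-2 cells with luciferase driven by a doxycycline-inducible promoter; compound on cells about two nights before reading with doxycycline added after day one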
Conditions: SaOS-2 full-length luciferase counterscreen, luminescence; at 8 µM; stronger effect = higher value

Row | Structure (SMILES) | inhibition
1 | CCCCCCCCCCOC(=O)Cn1c(COc2cccc(OC)c2)[n+](C)c2ccccc21 | 31.2%
2 | O=C(/C=C/c1ccc(Cl)c([N+](=O)[O-])c1)c1cccnc1 | 67.5% (active)
3 | CC(C)n1cnc2c(Nc3cccc(Cl)c3)nc(N(CCO)CCCO)nc21 | 47.6% (active)
4 | CC1(C)CCSC(/C=C/c2ccccc2)=N1 | 30.5%
5 | O=C(NC(=O)c1ccccc1N1CCCCC1)Nc1ccc(Br)cc1 | 86.3% (active)
6 | O=C(Nc1nc2ccc([N+](=O)[O-])cc2s1)c1ccc(S(=O)(=O)N2CCCc3ccccc32)cc1 | 20%
7 | COc1ccccc1N(CC(=O)N/N=C(\C)c1ccccc1O)S(=O)(=O)c1ccc(C)cc1 | 37.3% (active)
8 | O=c1oc2ccccc2cc1-c1cn(-c2ccccc2)c(=S)[nH]1 | 38.4% (active)
9 | O=C(NCC#CCSc1nnc(-c2cccc3ccccc23)o1)c1cccs1 | 22.6%
10 | O=C(c1[nH]ncc1-c1ccc(Cl)cc1)C1CO1 (stereo not given) | 45.8% (active)
11 | Cc1ccc(-c2nn(C(C)(C)C)c3ncnc(N)c23)cc1 | 30.7%
12 | Oc1cccc(/C=N/Nc2ccc(Cl)nn2)c1O | 45.7% (active)
13 | CC[n+]1cc(C)ccc1/C=C/c1ccc(N(C)C)cc1 | 37.8% (active)
14 | COc1cccc(-n2c(SCC(=O)NC3CCCCC3)nc3n[nH]c(C)c3c2=N)c1 | 66.3% (active)
15 | C[C@@H](NC(=O)OC(C)(C)C)c1nnc(S(=O)(=O)Cc2ccccc2)o1 | 24.9%
16 | CC(C)Cc1nc(Nc2ccc(S(=O)(=O)N3CCCC3)cc2)c2nnn(Cc3ccccc3)c2n1 | 24.1%
17 | Cc1cccc2sc(N(CCCN(C)C)C(=O)CCS(=O)(=O)c3ccccc3)nc12 | 14.4%
18 | CCc1ccc(N(CC)c2ncnc3nc[nH]c23)cc1 | 41.2% (active)
19 | O=C(/C=C/c1ccc(OCc2c(F)cccc2Cl)cc1)N1CCOCC1 | 27.7%
20 | O=C(CSc1nc2ccccc2c(=O)[nH]1)Nc1nc(-c2ccc(Br)cc2)cs1 | 47.8% (active)
21 | Oc1c(Cl)cc(Cl)c(Cl)c1Cc1c(O)c(Cl)cc(Cl)c1Cl | 26.8%
22 | CCc1ccc2c(c1)C1(NN=C(c3ccccc3)S1)C(=O)N2 (stereo not given) | 40.3% (active)

Row | Structure (SMILES) | inhibition
23 | CC(C)(C)CC(C)(C)NCC(O)COCCOc1ccc(Br)cc1 (stereo not given) | 62.6% (active)
24 | O=C1/C(=C/c2ccc(F)cc2)SC(=S)N1CCCC(=O)N1CCCCC1CCO (stereo not given) | 23.7%
25 | Oc1ccc(Br)cc1/C=N/Nc1ccccn1 | 20%
26 | C=CCSc1nsc(NC(=O)Nc2cccc(C(C)=O)c2)n1 | 21.9%
27 | CC(C)(C)Nc1nc(-c2ccccn2)nc2ccccc12 | 23.3%
28 | CN(C)CCCn1c(=O)n(Cc2ccccc2)c(=O)c2c3c(sc21)CCCCC3 | 70% (active)
29 | CCCc1nc(NCc2ccc3c(c2)OCO3)c2nnn(Cc3ccccc3Cl)c2n1 | 91.5% (active)
30 | O=C(CSc1cccc2cccnc12)N/N=C/c1cccnc1 | 68.1% (active)
31 | CCOC(=O)c1c(-c2cccc(C)c2)csc1NC(=O)c1c(-c2ccccc2)noc1C | 52.8% (active)
32 | Cc1ccnc(NC(=O)C2CCN(S(=O)(=O)c3c(C)c(C)cc(C)c3C)CC2)c1 | 46% (active)
33 | Cc1nc(N=C(N)N)nc2c(C)cccc12 | 63.3% (active)
34 | C/C(=N\NC(=O)c1ccccc1F)c1ccccn1 | 52.1% (active)
35 | CCOc1ccccc1NC(=O)Cn1nnc(C(=O)NCc2cccs2)c1N | 80.5% (active)
36 | COc1ccc(NC(=O)/C(Cl)=C(/Cl)S(=O)Cc2ccc(C)cc2)cn1 (stereo not given) | 0.18%
37 | COc1ccc(C(=O)O/N=C(\N)Cc2ccc(Cl)cc2Cl)cc1OC | 47.8% (active)
38 | Cc1c(CN2CCC(CO)(CCOc3ccccc3)CC2)[nH]c2ccc(Cl)cc12 | 53.7% (active)
39 | O=C1NC[C@@H](c2ccccc2)OC(=O)[C@H](Cc2ccc(F)cc2)CC/C=C/C[C@H]1CC(=O)N(CCO)Cc1ccccc1 | 79% (active)
40 | O=C(CCCN1C(=O)/C(=C/c2cccs2)SC1=S)Nc1ccc(O)cc1 | 43% (active)
41 | NC(=O)c1sc2nc3c(c(-c4ccccc4)c2c1N)CCC3 | 43.5% (active)
42 | FC(F)(F)c1ccc(CN2C[C@@H]3C(c4ccccc4)C4(c5ccccc5)CC3(C4)[C@H]2c2ccccc2)cc1 (stereo not given in full) | 27.2%
43 | CCNS(=O)(=O)c1ccc(NC(=O)Nc2cccc(C(F)(F)F)c2)cc1 | 53.4% (active)
44 | COc1ccc(C(C(=O)NC2CCCCC2)N(C(=O)CCl)c2ccccc2Cl)cc1 (stereo not given) | 78.5% (active)

Row | Structure (SMILES) | inhibition
45 | O=C(COc1ccccc1F)Nc1nc(-c2ccccn2)cs1 | 47.2% (active)
46 | COc1cc(NC(=O)c2cncc(-c3ccc(C#N)cc3)c2)cc(C(=O)Nc2cccc(C(F)(F)F)c2)c1 | 21.1%
47 | CC[C@]1(C(=O)OC)[C@H]2C(=O)N(Cc3ccccc3)C(=O)[C@H]2[C@H]2CN=C(SCc3ccccc3)N21 | 35.8%
48 | CCN(CC)S(=O)(=O)c1ccc(NC(=O)c2cccnc2Cl)c(NC(=O)c2cccnc2Cl)c1 | 43.5% (active)
49 | O=C(NC(Nc1nc2ccc([N+](=O)[O-])cc2s1)(C(F)(F)F)C(F)(F)F)c1ccccc1 | 8.11%
50 | O=C(CCCN1C(=O)/C(=C/c2ccccc2)SC1=S)Nc1ccc(O)cc1 | 51.8% (active)
51 | c1ccc2c(c1)CSc1sccc1C2=C1CCNCC1 | 44.8% (active)
52 | O=C(Nc1ccccc1Cl)/C(Cl)=C(\Cl)S(=O)c1ccccc1 (stereo not given) | 1.94%
53 | CCNC(=O)c1c(O)c2cccc3c2n(c1=O)CC3 | 22.6%
54 | Cc1[nH]c(=O)c(C(=O)/C=C/c2ccccc2)c2c1CCCC2 | 53.3% (active)
55 | CCOc1cc(N2CCOCC2)c(OCC)cc1NC(=O)COc1cccc2cccnc12 | 39.6% (active)
56 | Cc1cccc(-n2ncc(Cl)c(Cl)c2=O)c1 | 0.23%
57 | COc1ccccc1C1C2=C(COC2=O)Nc2cc3c(cc21)OCO3 (stereo not given) | 90.3% (active)
58 | Cc1cc(C(=O)COc2ccccc2[N+](=O)[O-])c(C)n1-c1cccc(S(=O)(=O)N2CCOCC2)c1 | 89.8% (active)
59 | O=C(/C=C/c1ccc(Cl)c([N+](=O)[O-])c1)c1ccc(O)cc1 | 59.3% (active)
60 | Cn1c(C(=O)NCCCN2CCN(c3cccc(Cl)c3)CC2)cc2c(=O)n(C)c3ccccc3c21 | 61.5% (active)
61 | Cc1c(C(=O)N/N=C/c2ccccc2)[nH]c2c([N+](=O)[O-])cccc12 | 48.3% (active)
62 | OCCNc1nc(Nc2ccc(Cl)c(Cl)c2)nc2ccccc12 | 24.3%
63 | Cc1nc(/N=C(\N)NC(=O)NC2CCCCC2)nc2ccccc12 | 34.4%
64 | O=C(/C=C/Sc1ncn[nH]1)c1ccc(Cl)cc1 | 51% (active)
65 | O=C(CCNC(=O)c1ccc(Cl)cc1)NC1CCCc2ccccc21 (stereo not given) | 54.4% (active)
66 | Cc1nnnn1/C(=C\c1ccccc1)C(=O)OCC(=O)N1CC2(C)CC1CC(C)(C)C2 (stereo not given) | 53.4% (active)

Row | Structure (SMILES) | inhibition
67 | NC(N)=N/N=C/c1ccc(OCc2ccc(Cl)cc2Cl)cc1 | 50.2% (active)
68 | O=C(Nc1ccncc1)c1c(F)cccc1F | 38.9% (active)
69 | Cc1cccc(CS(=O)(=O)c2ncc(Cl)c(C(=O)Nc3ccc(F)cc3)n2)c1 | 51.2% (active)
70 | Cc1cccc(-n2c(C)cc(/C=N\NC(=O)c3cccs3)c2C)c1 | 178% (active)
71 | COc1ccc(/C=C2\SC(=S)N(CCC(=O)Nc3ccccn3)C2=O)cc1OC | 72.7% (active)
72 | COc1ccc(Nc2ncnc3ccc(Br)cc23)c(OC)c1 | 24.3%
73 | COc1ccc(-c2cc(C(=O)N(C)CC(=O)Nc3ccccc3Cl)c3ccccc3n2)cc1OC | 79% (active)
74 | CC[C@]1(C(=O)OC)[C@H]2C(=O)N(Cc3ccccc3)C(=O)[C@H]2[C@H]2CN=C(SCc3ccc(C#N)cc3)N21 | 54.6% (active)
75 | O=C(Cn1nnc(-c2ccccc2)n1)N/N=C/c1ccc(-c2ccc(Cl)cc2)o1 | 106% (active)
76 | Cc1ccsc1C(=O)OCC(=O)c1cc(C)n(CC2CCCO2)c1C (stereo not given) | 28.9%
77 | Nc1nc(CC(=O)CSc2ccc(Cl)cc2)nc(Nc2ccc(F)cc2)n1 | 29.2%
78 | CN(c1ccc2nc3ccccc3c(=O)n2n1)C1CCCCC1 | 27.7%
79 | O=C(NNc1ccccc1Cl)C(O)(c1cccc(C(F)(F)F)c1)c1cccc(C(F)(F)F)c1 | 87.9% (active)
80 | Cc1cccn2c(=O)c3cc(C(=O)NCCN4CCOCC4)c(=N)n(Cc4cccnc4)c3nc12 | 57.1% (active)
81 | CCCCC(O)(CCCC)C(=O)NN(C(=O)CCl)c1ccccc1 | 34%
82 | O=[N+]([O-])c1ccccc1S(=O)(=O)Nc1cccc2cccnc12 | 56.4% (active)
83 | CNC[C@H](CC1CCCCC1)NC[C@H](NCCC1CCCC1)[C@H](C)O | 30.2%
84 | COc1ccc(C2CC(c3ccccc3)=NN2C(=O)c2ccc(Cl)c([N+](=O)[O-])c2)cc1 (stereo not given) | 62.6% (active)
85 | Cc1ccc2[nH]c(=O)c(CN(CCCN(C)C)C(=O)Nc3cccc(Cl)c3)cc2c1 | 66.6% (active)
